The sample as a whole holds a higher share of hits than the screen did.
HEK293 cAMP ctrl: qHTS Assay for Agonists of the Thyroid Stimulating Hormone Receptor: Activators of Intracellular cAMP Concentrations in Parental HEK 293; AID 938, 2007; parental HEK293 CNG cAMP sensor, membrane potential fluorescence; 2.5% of 73,000 active; Potency, µM (titrated, usually from 57.1 µM), usual class: activators; further: nearly all actives have a fitted effect of over 55% in size
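Counterscreen for endogenous-receptor signalling: CNG-channel HEK 293 cells report cAMP rise by membrane depolarization. After 60 min dye equilibration with 100 uM RO 20-1724, compounds incubated 30 min before bottom-read fluorescence at 590 nm.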
Imprint erasure: qHTS Assay for Compounds that Induce Erasure of Genomic Imprints; mouse ES Peg3-LacZ reporter, beta-gal luminescence, 40 h; Potency, µM (series often up to 60.7 µM), hits mostly activators; 0.02% of 110,000 active
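Gelatin-coated wells received 300 freshly trypsinized female ES cells with a Peg3LacZ-Neo reporter on the maternal allele, then incubated 40 hours at 37C. BetaGlo was added for 5 minutes at room temperature before a single luminescence read.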
TSHR ag: qHTS Assay for Agonists of the Thyroid Stimulating Hormone Receptor; HEK293-CNG-TSHR cells (CNG channel as cAMP sensor), membrane potential dye, cAMP; 0.48% of 73,000 active; AID 926, 2007; Potency, µM (titrated, usually from 57.1 µM), most hits filed as activators; Thyrotropin receptor (Homo sapiens), P16473; active means well fitted activation curve with a large enough effect in the main read-out, with a control signal flat, not every such curve was filed as active; inconclusive means small, poorly fitted or top-dose-only effect, or a change in a side signal; inactive means no such curve, though single readings can be large or run the other way; reference of the percent scale not stated here;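 further: the control signal comes from parental cells without the receptor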
Target sequence (P16473 whole entry, looked up): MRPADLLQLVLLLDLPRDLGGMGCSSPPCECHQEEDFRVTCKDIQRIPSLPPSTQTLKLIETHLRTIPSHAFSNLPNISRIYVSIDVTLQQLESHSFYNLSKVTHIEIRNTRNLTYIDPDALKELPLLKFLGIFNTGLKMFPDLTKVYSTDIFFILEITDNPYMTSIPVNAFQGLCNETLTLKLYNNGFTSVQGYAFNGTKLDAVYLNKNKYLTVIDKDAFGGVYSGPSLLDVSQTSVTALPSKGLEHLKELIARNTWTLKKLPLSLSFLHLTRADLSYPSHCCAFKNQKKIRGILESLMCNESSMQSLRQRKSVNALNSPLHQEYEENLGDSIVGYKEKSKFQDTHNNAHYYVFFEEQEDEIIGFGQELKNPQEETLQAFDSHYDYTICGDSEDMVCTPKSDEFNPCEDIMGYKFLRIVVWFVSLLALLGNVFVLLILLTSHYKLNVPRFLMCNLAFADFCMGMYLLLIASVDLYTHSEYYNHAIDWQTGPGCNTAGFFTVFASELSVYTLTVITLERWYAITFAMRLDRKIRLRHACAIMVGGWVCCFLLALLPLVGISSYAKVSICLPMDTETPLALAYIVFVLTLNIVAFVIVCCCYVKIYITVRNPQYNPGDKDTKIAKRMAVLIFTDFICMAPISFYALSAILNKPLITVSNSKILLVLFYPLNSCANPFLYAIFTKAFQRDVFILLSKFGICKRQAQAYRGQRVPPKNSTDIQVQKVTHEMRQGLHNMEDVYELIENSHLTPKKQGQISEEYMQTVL
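HEK 293 cells stably expressing TSHR and a cAMP-gated CNG channel; parental CNG-only cells as counterscreen. Cells preloaded 60 min with membrane potential dye plus 100 uM RO 20-1724, then compound 30 min; fluorescence read at 590 nm.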
A number is an active result; ! = not confirmed by another sample; [ ] = another dose, or the depositor's remark. Unless noted, the call rests on the fitted dose curve; in most records, active means well fitted activation curve with a large enough effect; inconclusive means small, poorly fitted or top-dose-only effect; inactive means no such curve, though single readings can be large or run the other way.

What do the screens show for `O=C1C[C@H]2OCCC=C3CN4CC[C@@]56c7ccccc7N1[C@@H]5[C@H]2[C@H]3C[C@@H]46`?
HEK293 cAMP ctrl: inactive; TSHR ag: inactive

Results for NC[C@H](O)c1cc(O)c(O)cc1F ?
HEK293 cAMP ctrl: inactive; TSHR ag: inactive

How did C[C@@H](Cc1ccc(Cl)cc1Cl)NO do in these assays?
HEK293 cAMP ctrl: inactive[11.4 µM]; Imprint erasure: inactive[10.9 µM]; TSHR ag: inactive[11.4 µM]

What do the screens show for `CC(C)n1cc2c3c(cccc31)[C@@H]1C[C@H](C(=O)O[C@@H](C)[C@H](C)O)CN(C)[C@H]1C2`?
HEK293 cAMP ctrl: inactive; TSHR ag: inactive

How did O=C(O)c1cc[c]([Hg][S]c2ncnc3nc[nH]c23)cc1 do in these assays?
HEK293 cAMP ctrl: inactive[11.4 µM]; Imprint erasure: inactive[10.9 µM]; TSHR ag: inactive[11.4 µM]

Results for CCOC(=O)c1c(C)n(COCCO)c2ccc(O)cc12 ?
HEK293 cAMP ctrl: inactive; Imprint erasure: inactive; TSHR ag: inactive

What do the screens show for `c1ccc(/N=C2\N=C(Nc3ccccn3)c3ccccc32)nc1`?
HEK293 cAMP ctrl: inactive; Imprint erasure: inactive; TSHR ag: 7.9µM

How did C=C1C/C(=C\C)C(=O)O[C@@H]2CCN3CC=C(COC(=O)[C@]1(C)O)[C@H]23 do in these assays?
HEK293 cAMP ctrl: inactive; TSHR ag: inactive

What do the screens show for `O=c1cccc2n1C[C@H]1C[C@@H]2CN(CCO)C1`?
HEK293 cAMP ctrl: inactive; TSHR ag: inactive

Results for CCOC(=O)c1c(C)n(Cc2ccco2)c2ccc(O)cc12 ?
HEK293 cAMP ctrl: inactive; Imprint erasure: inactive; TSHR ag: inactive

What do the screens show for `Oc1c(Cl)cc(Cl)cc1Cl`?
HEK293 cAMP ctrl: inconclusive; Imprint erasure: inactive; TSHR ag: inconclusive

Results for CC(C)C[C@H]1C(=O)N2CCC[C@@H]2[C@]2(O)O[C@](NC(=O)[C@H]3C=C4c5cccc6[nH]cc(c56)C[C@H]4N(C)C3)(C(C)C)C(=O)N12 ?
HEK293 cAMP ctrl: inactive; TSHR ag: inactive

What do the screens show for `Oc1cc(Cl)c(Cl)c(Cl)c1`?
HEK293 cAMP ctrl: inactive; Imprint erasure: inactive; TSHR ag: inactive

How did CC(C)N[C@@H](C)Cc1ccc(I)cc1 do in these assays?
HEK293 cAMP ctrl: inactive; TSHR ag: inactive

Results for O=C(Oc1ccccc1)N1CCC2(CC1)CN(C(c1ccccc1)c1ccccc1)C2 ?
HEK293 cAMP ctrl: 32µM; TSHR ag: inconclusive

Results for N[C@H](Cn1cc(I)c(=O)[nH]c1=O)C(=O)O ?
HEK293 cAMP ctrl: inactive; TSHR ag: inactive

Results for C=CCCN1C[C@@H]2C[C@H](C1)c1cccc(=O)n1C2 ?
HEK293 cAMP ctrl: inactive; TSHR ag: inactive

Results for N#CC(C(=O)C12CC3CC(CC(C3)C1)C2)c1nc2ccccc2[nH]1 (configuration not stated) ?
HEK293 cAMP ctrl: 3.2µM; Imprint erasure: inactive; TSHR ag: inconclusive

What do the screens show for `Oc1cc(Cl)c(Cl)cc1Cl`?
HEK293 cAMP ctrl: inactive; Imprint erasure: inactive

How did Cc1nn(C2CCOC(C)(C)C2)c2c1C(c1ccc3c(c1)OCO3)SCC(=O)N2 (configuration not stated) do in these assays?
HEK293 cAMP ctrl: inactive; TSHR ag: inactive

What do the screens show for `CCC(=NCC1CCCO1)c1c(O)n(-c2ccccc2)c(=O)[nH]c1=O` (configuration not stated)?
HEK293 cAMP ctrl: inactive; Imprint erasure: inactive; TSHR ag: inactive

Results for CC(C)(C)NCc1cccn1-c1sc2c(c1C#N)CCCC2 ?
HEK293 cAMP ctrl: 25µM; Imprint erasure: inactive; TSHR ag: inconclusive

Results for O=C(O)c1nn(Cc2ccc(Cl)c(Cl)c2)c2ccccc12 ?
Imprint erasure: inactive

Results for c1ccc2c([C@@H]3CCN(CCN4CCOCC4)C3)c[nH]c2c1 ?
HEK293 cAMP ctrl: inactive[11.4 µM]; Imprint erasure: inactive[10.9 µM]; TSHR ag: inactive[11.4 µM]

Results for O=C(Oc1ccccc1)N1CCC2(CC1)CN(Cc1ccncc1)C2 ?
HEK293 cAMP ctrl: inactive; TSHR ag: inactive

Results for CC[C@H]1CN2CC[C@@H]1C[C@@H]2[C@H](O)c1ccnc2ccccc12 ?
HEK293 cAMP ctrl: inactive; TSHR ag: inactive

How did CCN(CC)C(=O)N[C@H]1C[C@H]2c3cccc4[nH]cc(c34)C[C@@H]2N(C)C1 do in these assays?
HEK293 cAMP ctrl: inactive; TSHR ag: inactive

What do the screens show for `CC12CCC(=O)C=C1CCC1C2CCC2(C)C(O)CCC12` (configuration not stated)?
HEK293 cAMP ctrl: inactive; Imprint erasure: inactive; TSHR ag: inactive

How did CCC(=O)O[C@H]1CC[C@H]2[C@@H]3CCC4=CC(=O)CC[C@]4(C)[C@H]3CC[C@]12C do in these assays?
HEK293 cAMP ctrl: 16µM; Imprint erasure: inactive; TSHR ag: inconclusive

Results for O=C(O)[C@@H](O)[C@@H](O)[C@@H]1[O][Sb][O][C@@H]1CO ?
HEK293 cAMP ctrl: inactive[11.4 µM]

Results for NC(N)=Nc1ccc2[nH]c3c(c2c1)C[C@]1(O)[C@@H]2Cc4ccc(O)c5c4[C@]1(CCN2CC1CC1)[C@H]3O5 ?
HEK293 cAMP ctrl: 0.016µM; TSHR ag: inconclusive

Results for CN1CCC2(CC1)CCN(C(=O)c1ccco1)CC2 ?
HEK293 cAMP ctrl: inactive; TSHR ag: inactive

Results for CCOc1ccc2[nH]c(=O)c(CN(CCO)C3(c4nnnn4C4CCCCC4)CCCCC3)cc2c1 ?
HEK293 cAMP ctrl: 25µM; Imprint erasure: inactive; TSHR ag: inconclusive

How did CC(C)(C)c1cc(C=C(C#N)C#N)cc(C(C)(C)C)c1O do in these assays?
HEK293 cAMP ctrl: 0.79µM; Imprint erasure: inactive; TSHR ag: inconclusive

How did C[C@H](Br)CN(C[C@H](C)Br)c1ccc2c(c1)Cc1ccccc1-2 do in these assays?
HEK293 cAMP ctrl: inactive[11.4 µM]; Imprint erasure: inactive[10.9 µM]; TSHR ag: inactive[11.4 µM]

Results for O=C(O)c1cc(N=Nc2ccc([As](=O)(O)O)cc2)ccc1O ?
HEK293 cAMP ctrl: inactive[11.4 µM]; Imprint erasure: inactive[10.9 µM]; TSHR ag: inactive[11.4 µM]

Results for C=C(CC1(C(C)NP(=O)(c2ccccc2)c2ccccc2)CC1)c1ccccc1 (configuration not stated) ?
HEK293 cAMP ctrl: 16µM; Imprint erasure: inactive; TSHR ag: inconclusive

Results for O=C(O)c1nn(Cc2ccc(Cl)cc2Cl)c2ccccc12 ?
HEK293 cAMP ctrl: 40µM!; Imprint erasure: inactive; TSHR ag: inconclusive

How did C[C@H]1C(=O)O[C@H]2CCN3CC=C(COC(=O)[C@](C)(O)[C@@]1(C)O)[C@H]23 do in these assays?
HEK293 cAMP ctrl: inactive; TSHR ag: inactive

Results for CN1[C@@H]2CC[C@H]1CC(O[C@@H](c1ccccc1)c1ccc(Cl)cc1)C2 (some centres not stated) ?
HEK293 cAMP ctrl: 40µM; Imprint erasure: inactive; TSHR ag: inconclusive

What do the screens show for `CC(C)OC(=O)Nc1cccc(Cl)c1`?
Imprint erasure: inactive

How did O=C(NC[C@H]1CCCCN1)c1cc(OCC(F)(F)F)ccc1OCC(F)(F)F do in these assays?
HEK293 cAMP ctrl: 4µM!; Imprint erasure: inactive; TSHR ag: inconclusive

How did O=C(c1ccco1)N1CCN(Cc2ccccc2C(F)(F)F)CC1 do in these assays?
HEK293 cAMP ctrl: 4µM; Imprint erasure: inactive; TSHR ag: inconclusive

Results for CN(c1ccccc1)S(=O)(=O)c1cccc(C(=O)N2CCN(c3ccccn3)CC2)c1 ?
HEK293 cAMP ctrl: 16µM; Imprint erasure: inactive; TSHR ag: inconclusive

What do the screens show for `CSc1nc2ccccc2n1C(=O)Oc1ccccc1`?
HEK293 cAMP ctrl: 25µM; Imprint erasure: inconclusive; TSHR ag: inconclusive

Assay outcomes: PubChem BioAssay, National Center for Advancing Translational Sciences (NCATS)
